We go through 7 compounds from PubChem BioAssay (NCI).

Among the test systems are DU-145 prostate; K-562 leukemia; MALME-3M melanoma; MDA-MB-231 breast; RXF 393 renal; SF-268 CNS; SF-295 CNS; SF-539 CNS; UACC-257 melanoma; M14 melanoma; HCT-15 colon; HT29 colon; SNB-75 CNS; SNB-19 CNS; U251 CNS; PC-3 prostate; SK-MEL-5 melanoma; UACC-62 melanoma; LOX IMVI melanoma; SK-MEL-28 melanoma.
What all share (experiment): NCI-60 one-dose screen, 48 h (100 = growth as untreated, 0 = no growth, -100 = all killed)
Holding throughout (details): 10 µM unless noted

This is part of a sample that, as a whole, favours compounds with a hit. Of some 83,000 tested, about 20% had one in any assay.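 In brief: 96-well plates, 48 h treatment, single concentration, percent growth endpoint.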 Unmarked numbers belong to inactive results. Calls of active or inactive are those of the source. Rule for the calls: active = growth percent below 10; inactive = the rest.

On to `COc1cc2ncnc(Nc3ccc(O)cc3)c2cc1OC`, for which the growth with DU-145 prostate is 61.3%; in the assay on K-562 leukemia, 73%; with MALME-3M melanoma it was 102%; in the assay on MDA-MB-231 breast it was 88.8%; with RXF 393 renal it was 82.3%; in the assay on SF-268 CNS it was 86.6%. For the same compound, the growth was 98.8% in the assay on SF-295 CNS; 73.4% in the assay on SF-539 CNS; 63.7% with UACC-257 melanoma; 79.7% in the assay on M14 melanoma; 95.8% with HCT-15 colon; 68.2% in the assay on HT29 colon. Moreover, the growth in the assay on SNB-75 CNS is 64%; in the assay with SNB-19 CNS, 77.7%; in the assay with U251 CNS, 83.6%; in the assay with PC-3 prostate, 91%; with SK-MEL-5 melanoma, 98.2%; in the assay on UACC-62 melanoma, 76.7%. Besides, the results for the growth in the assay with LOX IMVI melanoma and in the assay on SK-MEL-28 melanoma were 92.2% and 97%, respectively.

`Cc1ccc(C(=O)Nc2ccc(CN3CCN(C)CC3)c(C(F)(F)F)c2)cc1C#Cc1cnc2cccnn12`: the growth in the assay with DU-145 prostate was -99.7% (active); with K-562 leukemia, -64.9% (active); in the assay with MALME-3M melanoma, -85.5% (active); with MDA-MB-231 breast it was -85% (active); in the assay on RXF 393 renal, -95.1% (active); in the assay on SF-268 CNS it was -96.4% (active). For the same compound, the growth in the assay with SF-295 CNS was -95.7% (active); in the assay on SF-539 CNS, -97.2% (active); in the assay with UACC-257 melanoma it was -88.3% (active); in the assay with M14 melanoma it was -88.8% (active); in the assay on HCT-15 colon, -83.1% (active); with HT29 colon, -69.8% (active). The growth with SNB-75 CNS is -99.1% (active); in the assay with SNB-19 CNS, -98.3% (active); in the assay with U251 CNS, -98.5% (active); with PC-3 prostate it was -64.1% (active); with SK-MEL-5 melanoma, -98.8% (active); in the assay on UACC-62 melanoma, -89.1% (active). Besides, the figures for the growth in the assay with LOX IMVI melanoma and in the assay on SK-MEL-28 melanoma were -94% (active) and -97% (active), respectively.

In the case of `O=C1NC(=O)/C(=C/c2ccc3nccc(-c4ccncc4)c3c2)S1`, the growth is 2.86% (active) in the assay with DU-145 prostate; 5.97% (active) in the assay with K-562 leukemia; -42.7% (active) with MALME-3M melanoma; -13.3% (active) in the assay with MDA-MB-231 breast; -74.2% (active) in the assay on RXF 393 renal; -11.5% (active) with SF-268 CNS. Further, the growth in the assay with SF-295 CNS was -48.2% (active); in the assay on SF-539 CNS, -61.5% (active); in the assay with UACC-257 melanoma, -33.5% (active); in the assay with M14 melanoma it was -45.5% (active); in the assay with HCT-15 colon it was -19.5% (active); in the assay on HT29 colon, -51.4% (active). Moreover, the growth with SNB-75 CNS was -45.9% (active); in the assay with SNB-19 CNS it was -26.6% (active); in the assay on U251 CNS it was -74.6% (active); in the assay on PC-3 prostate, -24.5% (active); in the assay with SK-MEL-5 melanoma, -94.7% (active); in the assay on UACC-62 melanoma, -74.2% (active). Also, the growth in the assay with LOX IMVI melanoma is -40.8% (active); with SK-MEL-28 melanoma, -32.6% (active).

Regarding `CO[C@H]1C[C@@H]2CC[C@@H](C)[C@@](O)(O2)C(=O)C(=O)N2CCCC[C@H]2C(=O)O[C@H]([C@H](C)C[C@@H]2CC[C@@H](OC(=O)C(C)(CO)CO)[C@H](OC)C2)CC(=O)[C@H](C)/C=C(\C)[C@@H](O)[C@@H](OC)C(=O)[C@H](C)C[C@H](C)\C=C/C=C/C=C/1C`, the growth in the assay on DU-145 prostate was 37.7%; in the assay on K-562 leukemia, 18.3%; in the assay with MALME-3M melanoma, 24%; with MDA-MB-231 breast, 24.8%; in the assay on RXF 393 renal, -16.3% (active); in the assay with SF-268 CNS it was 30.9%. The growth in the assay on SF-295 CNS was 13.6%; in the assay with SF-539 CNS it was 4.68% (active); in the assay on UACC-257 melanoma it was 30.4%; in the assay with M14 melanoma it was 32.3%; in the assay with HCT-15 colon, 27.3%; in the assay on HT29 colon it was 4.55% (active). The growth in the assay on SNB-75 CNS was -0.0597% (active); with SNB-19 CNS, 30.6%; in the assay on U251 CNS, 19.4%; with PC-3 prostate, 18.1%; in the assay with SK-MEL-5 melanoma it was 12.9%; in the assay on UACC-62 melanoma it was 31.5%. The growth was 22.5% with LOX IMVI melanoma and 34.2% in the assay on SK-MEL-28 melanoma.

With `O=C(NC1CCNCC1)c1[nH]ncc1NC(=O)c1c(Cl)cccc1Cl`, the growth with DU-145 prostate is 12.3%; with K-562 leukemia, 5.78% (active); in the assay on MALME-3M melanoma, -38.8% (active); with MDA-MB-231 breast it was 1.88% (active); in the assay on RXF 393 renal, -50% (active); in the assay with SF-268 CNS, 9.79% (active). In addition, the growth in the assay with SF-295 CNS was 8.53% (active); with SF-539 CNS it was -41.9% (active); in the assay on UACC-257 melanoma, -6.15% (active); in the assay on M14 melanoma, 9.93% (active); in the assay on HCT-15 colon it was 72.7%; with HT29 colon, -26.7% (active). In addition, the growth in the assay on SNB-75 CNS is -40.7% (active); in the assay with SNB-19 CNS it was 12.5%; in the assay on U251 CNS, 4.47% (active); with PC-3 prostate, 5.97% (active); with SK-MEL-5 melanoma, -12.8% (active); with UACC-62 melanoma, -41.9% (active). Moreover, the growth with LOX IMVI melanoma was 8.93% (active); in the assay with SK-MEL-28 melanoma, -14.5% (active).

For `C=CC(=O)N1CCC(Oc2cc3c(Nc4ccc(Cl)c(Cl)c4F)ncnc3cc2OC)CC1`, the growth with DU-145 prostate was 24.2%; in the assay with K-562 leukemia, 12.6%; with MALME-3M melanoma it was 60.9%; in the assay on MDA-MB-231 breast it was 17.3%; in the assay with RXF 393 renal, -46.6% (active); with SF-268 CNS, 8.38% (active). The growth in the assay on SF-295 CNS was 15.9%; with SF-539 CNS, -8.55% (active); with UACC-257 melanoma it was 24.4%; in the assay on M14 melanoma, 28.8%; in the assay on HCT-15 colon, 21.2%; with HT29 colon, -16.4% (active). The growth in the assay on SNB-75 CNS was -18.4% (active); in the assay with SNB-19 CNS it was 32.4%; with U251 CNS, 32.8%; in the assay with PC-3 prostate, 14.2%; with SK-MEL-5 melanoma, 18.7%; in the assay with UACC-62 melanoma it was 20.7%. Also, the growth with LOX IMVI melanoma is -66.1% (active); in the assay with SK-MEL-28 melanoma, 63.3%.

In the case of `CNC(=O)c1c(C)oc2cc(Oc3ncnc4cc(OC)c(OC)cc34)ccc12`, the growth in the assay on DU-145 prostate is 101%; with K-562 leukemia, 88.4%; with MALME-3M melanoma, 104%; with MDA-MB-231 breast, 101%; in the assay on RXF 393 renal, 66.4%; in the assay with SF-268 CNS, 70.7%. Also, the growth in the assay on SF-295 CNS is 96%; in the assay on SF-539 CNS it was 41.6%; in the assay with UACC-257 melanoma, 86.6%; in the assay on M14 melanoma, 98.2%; in the assay with HCT-15 colon, 109%; in the assay on HT29 colon, 98.4%. Also, the growth with SNB-75 CNS was 58.2%; in the assay with SNB-19 CNS, 97.5%; in the assay with U251 CNS it was 58.9%; with PC-3 prostate, 84.9%; with SK-MEL-5 melanoma, 121%; in the assay on UACC-62 melanoma, 104%. In addition, the growth in the assay with LOX IMVI melanoma is 96.5%; in the assay on SK-MEL-28 melanoma, 119%.
